Screens as filed in PubChem BioAssay.
In the library only some 3.4% were active in any assay of this set; here they are far more common.
GPR151 activ = activators of human GPR151, primary screen, cell-based, PathHunter beta-arrestin, luminescence; G-protein coupled receptor 151 (Homo sapiens), Q8TDV0; PathHunter beta-arrestin GPR151 cells; activation, % at 11.2 µM; AID 1508602, 2020; 650,000 tested, 1% active; in the data active means activation above about 4.9%;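 further: 0% = median of compound wells and 100% = cells with positive control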
FBW7 activator = FBW7 E3 ligase activators, primary screen, biochemical, AlphaScreen, human; F-box/WD repeat-containing protein 7 (Homo sapiens), Q969H0; AlphaScreen FBW7–phospho-cyclin E peptide binding, activator screen; normalized activity (activation), % at 26.1 µM; 650,000 tested, 0.13% active; AID 1259310, 2017; in the data active means normalized activity above about 1.9%;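 further: purified mutant Fbw7 with reduced substrate affinity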
MITF inh = MITF inhibitors, primary screen, biochemical, AlphaScreen, human; AlphaScreen MITF homodimerization, bead proximity signal; inhibition, % at 2.6 µM; AID 1259374, 2018; 650,000 tested, 0.91% active; Microphthalmia-associated transcription factor (Homo sapiens), O75030; in the data active means inhibition above about 50%;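 further: 0% = vehicle wells with protein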
Target sequence (O75030 whole entry, looked up): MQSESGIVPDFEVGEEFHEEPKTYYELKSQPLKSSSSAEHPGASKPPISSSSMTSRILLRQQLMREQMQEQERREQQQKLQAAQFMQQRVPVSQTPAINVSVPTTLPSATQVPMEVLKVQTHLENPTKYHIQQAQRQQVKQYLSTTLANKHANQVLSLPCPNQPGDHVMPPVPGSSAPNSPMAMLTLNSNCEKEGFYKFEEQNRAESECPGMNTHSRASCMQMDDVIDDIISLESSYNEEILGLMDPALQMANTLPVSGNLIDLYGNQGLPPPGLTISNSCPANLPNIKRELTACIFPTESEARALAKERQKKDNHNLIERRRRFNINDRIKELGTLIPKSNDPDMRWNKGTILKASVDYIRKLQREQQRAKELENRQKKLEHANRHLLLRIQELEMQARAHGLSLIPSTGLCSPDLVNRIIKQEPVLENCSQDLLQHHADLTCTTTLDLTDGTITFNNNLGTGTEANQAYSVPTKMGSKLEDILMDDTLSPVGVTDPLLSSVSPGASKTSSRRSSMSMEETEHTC
TEAD-YAP inh = TEAD-YAP interaction inhibition, primary screen, TEAD-YAP interaction inhibitor project, luminescence, HEK-TIYL cells | TEAD-Gal4/YAP UAS-luciferase luminescence | 640,000 tested, 1.4% active | inhibition, % at 9.12 µM; in the data active means inhibition above about 32%;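 further: 0% = median of test compound wells and 100% = reference inhibitor wells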
Starred values were filed as active, the others as inactive; ! = not active in a repeat.

SMILES	GPR151 activ	FBW7 activator	MITF inh	TEAD-YAP inh
CN1C(=O)C(=Cc2ccc(I)o2)C(=O)N(C)C1=S	1	0	81*	-1
CCC(=O)Nc1nc(C)cc2c1c(=O)oc1ccccc12	-1	0	11	-2
CCOC(=O)N1CCC(NC(=O)c2cc3nc(-c4ccc(C)cc4)cc(C(F)(F)F)n3n2)CC1	0	0	21	7
CC(=O)N/N=C/c1c(C)[nH]n(-c2ccccc2)c1=O	2	1	42	-3
CCOC(=O)C1=C(C)NC2=C(C(=O)CC(c3cccs3)C2)C1c1cccs1 (stereo unspecified)	-1	0	-1	51*!
Cc1ccc(-n2cc(-c3ccccc3)nc2SCC(=O)Nc2ccc(F)cc2)cc1	0	1	11	-32
CCOC(=O)CCN(Cc1c(Cl)cccc1Cl)S(=O)(=O)c1ccc(Cl)cc1	-1	0	-13	-7
O=C(Cn1ccc(C(F)(F)F)n1)N/N=C/c1ccc(O)c(O)c1O	0	-1	65*	0
CCOc1ccc(NC(=O)CNC(=O)c2ccccc2)cc1	-1	0	7	-25
CC(=O)Nc1ccc2nc(-c3cc(C)ccc3C)[nH]c2c1	-1	1	16	46*
CCCCC(=O)NC(c1ccccc1OC)c1cc([N+](=O)[O-])c2cccnc2c1O (stereo unspecified)	-1	0	51*	28
Cc1cncc2cccc(NC3CCCNC3)c12 (stereo unspecified)	1	0	-2	94*
CC(=O)Oc1ccc(C(=O)O/N=C(\N)c2cccnc2)cc1	-8	0	3	35*
O=C(NCC1CCC2(CCN(Cc3ccc4c(c3)CCO4)CC2)O1)c1ccccc1 (stereo unspecified)	2	0	9	15
O=C(Nc1ccc(Oc2ccccc2)cc1)c1ccc(F)c(S(=O)(=O)N2CCN(C3CCCCC3)CC2)c1	2	0	-2	42*
CCOc1cc(/C=N/N=C(N)N)ccc1OCc1ccccc1	1	0	6	40*
O=C(Nc1ccccc1F)c1cnc2ccccn2c1=O	-2	0	9	54*
Cc1ccc(NC(=O)c2cc(S(=O)(=O)N3CCOCC3)ccc2F)cc1F	0	0	10	-9
Nc1nc(Nc2ccccc2)cc(Nc2nccc3ccccc23)n1	2	0	-6	12
COc1cccc(/C=N/NC(=O)COc2ccc(Cl)cc2)c1OC	0	0	-6	0
Cc1c(Cl)cccc1NC(=S)N1CCC(C(N)=O)CC1	1	0	0	-7
O=C(Nc1noc2ccccc12)c1ccco1	-5	0	17	-21
COc1ccc(OC)c(Nc2cc(C)nc3ccccc23)c1	0	0	-3	37*
Nn1c(SCC(=O)c2ccc(O)cc2O)nnc1-c1cc(Cl)ccc1Cl	2	0	-5	42*
Cc1ccc(C(=O)Nc2nnc(C3CCCCC3)o2)cc1C	0	0	-23	14
SMILES	GPR151 activ	FBW7 activator	MITF inh	TEAD-YAP inh
COC(=O)CSc1nc(N)c2c3c(sc2n1)COC(C)(C)C3	-1	0	2	2
COc1cc(C)ccc1OCCCN1CC(C)OC(C)C1 (stereo unspecified)	0	0	45	-11
c1ccc(-n2cccn2)c(Nc2ccnc(Nc3ccc(N4CCOCC4)cc3)c2)c1	3	0	6	40*
COc1ccccc1NC(=O)CN(C1=NC2CS(=O)(=O)CC2S1)c1ccccc1F (stereo unspecified)	-1	0	-4	-11
Cc1ccc(S(=O)(=O)NC(=O)c2cccc(Br)c2)cc1	2	0	-4	-3
CCN(CC)CCCNc1nc2ccccc2c2nc(-c3cccnc3)nn12	0	0	12	49*
Cc1cccc2nc(NC(=O)c3ccc(Oc4ccccc4)cc3)sc12	1	0	-14	52*
Cn1cc(-c2ccc3cnc(Nc4ccccc4)cc3c2)cn1	-1	1	17	36*
O=[N+]([O-])c1ccc(Cl)cc1N1CCN(S(=O)(=O)c2ccccc2)CC1	0	0	14	-1
O=C(NCCn1ccc2ccccc21)c1cc([N+](=O)[O-])ccc1Cl	0	0	11	33*
O=C(c1cnc(N2CCN(c3ccccn3)CC2)c2ccccc12)N1CCN(Cc2ccc3c(c2)OCO3)CC1	2	0	0	57*
COc1ccc(-c2n[nH]c(=S)n2/N=C/c2ccc(C)s2)cc1OC	2	0	9	-2
COc1ccc(NC(=O)CN2CCN(c3ccccc3OC)CC2)c([N+](=O)[O-])c1	2	0	2	10
